# aSyn UTR inh – 5' untranslated region of α-synuclein, MLPCN primary screen. inhibition, % (tested at 7.5 µM). alpha-synuclein 5'UTR reporter, inhibitor activity. AID 1813. hit rate 0.82% among 300,000; in the data active means inhibition above about 60%;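 further: H4 neuroglioblastoma cells stably carrying SNCA 5'UTR luciferase fusion; 0% = DMSO wells and 100% = positive control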
# KLF5 inh – kruppel-like factor 5 inhibition | inhibition, % at 5 µM | hit rate 0.23% among 290,000 | AID 1700 | DLD-1 KLF5 promoter-luciferase reporter, luminescence;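 active means inhibition above a per-plate limit of that plate's mean compound inhibition plus 3 SD, cut at about 60% in these data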;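 further: 0% = DMSO wells and 100% = LY294002 at 200 µM; higher means less KLF5 promoter-driven luciferase light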
# Ba/F3 V617F tox – lowers viability of Ba/F3 cells expressing EpoR and JAK2V617F | inhibition, % at 5.6 µM | hit rate 1.1% among 220,000 | AID 1446 | ATP luminescence;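 active means inhibition above the campaign mean plus 3 SD over all tested compounds, cut at about 24% in these data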;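 further: cytokine-independent growth of Ba/F3 cells driven by EpoR plus mutant JAK2; 0% = DMSO-treated cells and 100% = JAK inhibitor I control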
# IEC-6 cytotox – kills IEC-6 intestinal cells in KLF5 counter-screen; hit rate 0.78% among 290,000; IEC-6 cytotoxicity, luminescence viability; inhibition, % at 5 µM; in the data active means inhibition above about 22%;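 further: 0% = plate median of test compound wells and 100% = cytotoxic reference compound wells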
# APP transl inh – APP translation inhibition | SH-SY5Y APP 5'UTR-luciferase reporter, luminescence | inhibition, % at 2 µM | hit rate 0.82% among 190,000 | AID 1285;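 active means inhibition above a set limit, derived from the sample mean plus 3 SD, cut at about 45% in these data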
# BaF3 parental – counter-screen for JAK2V617F inhibitors: parental Ba/F3 viability inhibitors. CellTiter-Glo ATP luminescence. inhibition, % at 5.6 µM. hit rate 1.1% among 220,000;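 active means inhibition above a per-campaign cutoff, the mean inhibition of all tested compounds plus 3 SD, cut at about 27% in these data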;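 further: 0% = DMSO wells and 100% = JAK Inhibitor I control wells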
# * hit, by the source's call; . = no result shown. In the library only some 2.2% were active in any assay of this set; here they are far more common.
SMILES,aSyn UTR inh,KLF5 inh,Ba/F3 V617F tox,IEC-6 cytotox,APP transl inh,BaF3 parental
COC(=O)c1cc(C(=O)Nc2nc3ccccc3[nH]2)cc([N+](=O)[O-])c1,-162,-66,.,-4,.,.
O=C(Nc1ccc(F)cc1F)c1csc(-c2ccccc2)n1,-95,-8,1,-4,-30,3
O=C(c1c[nH]c(C(=O)N2CCN(c3ccccc3F)CC2)c1)c1cccc(Cl)c1Cl,43,-17,1,-4,57*,12
COc1ccc(Cc2nnc(Nc3c(C)cccc3C)o2)cc1OC,3,-19,1,0,.,3
O=C(O)C(Sc1ccncn1)c1ccccc1 (stereo not given),27,-1,-2,-6,2,-1
CC(C)Oc1ccccc1C1Nc2ccccc2C(=O)N1c1ccc2c(c1)OCCO2 (stereo not given),68*,-31,-3,1,-150,1
COc1ccc(C(=O)Nc2cc(C)on2)c(OC)c1,-141,-187,.,0,.,.
CCN1/C(=C/C=C/c2oc3ccc4ccccc4c3[n+]2CC)Oc2ccc3ccccc3c21,92*,-16,101*,1,54*,68*
Cc1onc(-c2c(F)cccc2Cl)c1C(=O)NCc1ccc2c(c1)OCO2,9,1,.,1,.,.
CCC(Oc1ccccc1)C(=O)Nc1ccccn1 (stereo not given),-46,2,-2,-2,-35,89*
O=C(CCc1ccncc1)NC1CCCc2c1cnn2-c1cc(F)cc(F)c1 (stereo not given),79*,7,.,2,.,.
COc1ccc(C2(C)NC(=O)N(CC(=O)NCc3ccccc3F)C2=O)cc1 (stereo not given),-4,-7,.,-9,.,.
CC1CCCCC12NC(=O)N(CC(=O)OCC(=O)c1ccc(OC(F)F)cc1OC(F)F)C2=O (stereo not given),-9,-33,.,-1,.,.
O=C(CNC(=O)c1cccc(F)c1)N/N=C/c1cc(Br)ccc1OC(=O)/C=C/c1ccco1,58,-3,-1,9,52*,6
O=[N+]([O-])c1ccc(O)c2ncccc12,72*,7,-6,-4,-7,4
Cc1ccc(CNC(=O)c2cc3c(=O)n4ccccc4nc3n(Cc3ccco3)c2=N)cc1,-12,.,.,.,.,.
NC(=O)CCCn1c(C(=O)c2cc(Cl)c(N)c(Cl)c2)c2ccc([N+](=O)[O-])cc2[n+]1[O-],71*,.,.,.,.,.
COC(=O)c1cc(NC(=O)c2c(Cl)nc3sccn23)cc(C(=O)OC)c1,80*,3,1,-2,5,4
CCc1ccc2nc(Nc3nc(COC)cc(=O)[nH]3)nc(C)c2c1,-2,-30,-2,3,9,3
CCn1cc(C(=O)Nc2ccc(Cl)cc2Cl)cn1,-72,.,.,.,.,.
COc1cc2c(cc1OC)CN(C(=O)C(CCSC)NS(=O)(=O)c1ccc(C)cc1)CC2 (stereo not given),6,0,.,2,.,.
C=Cn1cc[n+](CC(=O)c2ccc(OC)cc2)c1,-14,-32,.,-1,.,.
COc1ccc(/C=C/c2cc(-c3ccc(C)cc3)o[n+]2C)cc1,89*,50,101*,2,-1,93*
CCCCCn1c(=O)[nH]c2cc(C(=O)NCCN3CCCCC3C)ccc2c1=O (stereo not given),-13,0,.,1,.,.
O=C(/C=C/Nc1ccc(S(=O)(=O)Nc2cnc3ccccc3n2)cc1)c1ccccc1,15,-16,-1,-1,.,52*
SMILES,aSyn UTR inh,KLF5 inh,Ba/F3 V617F tox,IEC-6 cytotox,APP transl inh,BaF3 parental
CCCCCCCCCCCCCCCC[n+]1cccc2ccccc21,.,-5,101*,28*,23,82*
CN1CCN(C(CNS(=O)(=O)c2ccc(Br)cc2)c2ccc3c(c2)OCO3)CC1 (stereo not given),5,.,.,.,.,.
COc1ccc2c(c1)C=C(CN1CCC(CO)(CCc3ccccc3)CC1)CO2,8,9,-3,-4,-11,4
C#CC[N+]1(CC#Cc2cccc(C)c2)CCCCC1,-21,13,76*,1,7,67*
COc1ccc(C(=O)c2cc([N+](=O)[O-])ccc2N2CCN(C)CC2)cc1,-40,55,74*,74*,65*,85*
COc1cc(C2=NOC(C(=O)Nc3cc(C)on3)C2)cc(OC)c1OC (stereo not given),0,0,-3,-3,.,3
CN(c1ccc(C(=O)NCc2ccncc2)cc1)S(=O)(=O)c1ccc(Cl)cc1,1,-23,.,0,.,.
COc1ccc(OC)c(-c2cc(C(=O)Nc3ccccc3C(N)=O)c3ccccc3n2)c1,3,.,.,.,.,.
Cc1ccc(N=C2NC(=O)/C(=C/c3cn(C)c4ccccc34)S2)cc1C,.,-22,-1,5,12,6
COc1ccc(CC2(CO)CCN(CC3=Cc4cc(Cl)ccc4OC3)CC2)cc1,-1,-12,37*,-1,14,39*
Cn1c(=O)c2c(nc(NCc3cccnc3)n2Cc2ccc(Cl)cc2)n(C)c1=O,22,2,50*,23*,-1,52*
Cc1ccc(NC(=O)c2ccc([N+](=O)[O-])o2)cc1S(=O)(=O)N1CCOCC1,-24,-32,-1,14,58*,-8
O=C(Nc1ccc(Cl)cn1)c1ccc([N+](=O)[O-])o1,-17,-23,1,7,47*,-1
Oc1ccc(C=Nc2ccc3ncccc3c2)c(O)c1,-12,-8,-1,-1,-54,1
c1sc2[n+](c1C13CC4CC(CC(C4)C1)C3)CCS2,-1,-4,63*,6,3,61*
CC[n+]1c(/C=C/N(C)c2ccccc2)oc2ccc(Cl)cc21,18,6,54*,0,-10,59*
CCc1nc(SCC(=O)O)c(C#N)cc1C,-16,-3,0,-2,12,6
COc1ccc(C(=O)/C=C/N(C)C)cc1OC,.,15,5,-2,8,5
C=CCn1c(NCCc2ccccc2)nc2c1c(=O)n(C)c(=O)n2C,11,-27,5,-1,-1,31*
Cc1cccc(NC(=O)CSCC(=O)Nc2cccc3ncccc23)c1,-11,.,.,.,.,.
CCN1/C(=C/c2cc[n+](C)cc2)C=Cc2cc(C)ccc21,.,-6,99*,-3,-1,73*
Clc1ccc2nc(-c3ccccn3)c(Nc3ccc4c(c3)OCO4)n2c1,-47,-4,0,0,46*,5
COC(=O)c1cc(C)nc2c1C(=O)C(=O)C=C2N1CCOCC1,37,26,.,20,.,.
COC(=O)c1nn(-c2ccc3c(c2)OCO3)cc1O,-86,-58,1,5,-64,0
COc1ccc(Cn2c(SCc3ccccc3C)nc3cc(OC)c(OC)cc3c2=N)cc1,93*,-10,-1,3,-5,2
CCOc1ccc(-c2cnc3n2CCC3)cc1,3,-34,0,-6,46*,7
